PfHsp40 yeast = rescue of PfHsp40-mediated yeast toxicity. hit rate 0.68% among 340,000. growth rescue, % at 12.5 µM. S. cerevisiae expressing PfHsp40, growth rescue, ATP luminescence; in the data active means growth rescue above about 28%, passing the limit was not always enough;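 further: yeast W303a lacking pdr1 and pdr3 grown in galactose medium; growth measured after three days at 30 °C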
RN4220 kill = S. aureus RN4220 growth inhibition; OD600, 16 h; inhibition, % (concentration not given with the values); AID 1259311; hit rate 0.33% among 330,000; in the data active means inhibition above about 85%;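 further: plate controls were untreated cells for no effect and reference antibiotic for full effect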
Mtb hypoxia rep = reduces hypoxia-regulated biosensor signal in M. tuberculosis; M. tuberculosis hypoxia-regulated fluorescent reporter, fluorescence; fluorescence inhibition, % (no concentration beside the values); hit rate 0.1% among 300,000; in the data active means fluorescence inhibition mostly above about 23%, no sharp cut-off; inactive means mostly below about 17%
TcdB GH inh = blocks C. difficile toxin B glycohydrolase activity | P18177 | TcdB glycohydrolase enzymatic assay, plate reader | inhibition, % at 9.99 µM | hit rate 0.24% among 350,000 | AID 652162; in the data active means inhibition above about 10%
Sa ugtP lethal = growth inhibition of S. aureus ugtP deletion strain. AID 1259309. hit rate 0.54% among 330,000. growth inhibition, % (concentration not given with the values). S. aureus RN4220 ugtP deletion, OD600 growth, 16 h; in the data active means growth inhibition above about 68%;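 further: plate controls were untreated wells for no effect and antibiotic for full effect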
MazF activator = MazEF (E. coli) toxin RNase activation; hit rate 0.32% among 350,000; P0AE70; activation, % at 20 µM; FAM/BHQ RNA-DNA oligo cleavage fluorescence, 5 h; in the data active means activation above about 50%
Target sequence (P0AE70 whole entry, looked up): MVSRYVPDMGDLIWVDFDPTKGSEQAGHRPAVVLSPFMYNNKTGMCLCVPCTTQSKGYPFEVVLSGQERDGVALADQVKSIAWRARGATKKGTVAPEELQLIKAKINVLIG
An asterisk follows results filed as active. Most compounds without a hit are left out; they make up all but 1.3% or so of the library.

C[C@@H]1CN([C@H](C)CO)C(=O)c2cc(NC(=O)NC3CCCCC3)ccc2O[C@@H](C)CCCCO[C@@H]1CN(C)C(=O)Nc1ccc(F)cc1 was read as TcdB GH inh 1.
O=C1NCC(c2ccccc2)C1C(=O)NN=Cc1ccc(Cl)s1 (configuration not stated) was read as RN4220 kill 3, Mtb hypoxia rep 2 and Sa ugtP lethal 1.
`C[C@@H]1CCCCO[C@H](CN(C)Cc2ccccc2)[C@H](C)CN([C@@H](C)CO)C(=O)c2cc(NS(=O)(=O)c3ccc(F)cc3)ccc2O1` gave TcdB GH inh 2.
Screening O=C1C=CC(=O)N1c1ccc2ccccc2c1 returned PfHsp40 yeast 766*, RN4220 kill -1, Mtb hypoxia rep 18, TcdB GH inh 0, Sa ugtP lethal 1 and MazF activator 8.
Screening COc1ccc(N2CC(C(=O)Nc3cccc(S(=O)(=O)N4CCCC4)c3)CC2=O)c(OC)c1 (configuration not stated) returned PfHsp40 yeast 0, RN4220 kill 5, Mtb hypoxia rep 9, TcdB GH inh 0, Sa ugtP lethal -2 and MazF activator 4.
O=C(NC(=S)Nc1ccccc1N1CCOCC1)c1ccc(Br)cc1 was read as PfHsp40 yeast 6, RN4220 kill -8, Mtb hypoxia rep 5, TcdB GH inh 1, Sa ugtP lethal 94* and MazF activator -11.
For Cc1onc(-c2ccccc2)c1C(=O)Nc1ncc([N+](=O)[O-])s1 the results were PfHsp40 yeast 1, RN4220 kill 80, Mtb hypoxia rep 23, TcdB GH inh -1, Sa ugtP lethal 82* and MazF activator 12.
`COC(CC=CC(=O)C(C)OCc1ccccc1)OC` (configuration not stated) gave RN4220 kill 5, Mtb hypoxia rep 13 and Sa ugtP lethal -4.
For CN(C)S(=O)(=O)Oc1cccc(C(=O)Nc2ccc(Cl)cc2)c1 the results were PfHsp40 yeast 353*, RN4220 kill 2, Mtb hypoxia rep 10, Sa ugtP lethal 0 and MazF activator -1.
For COc1ccc(S(=O)(=O)N(C)C[C@@H]2OCCCC[C@H](C)Oc3ccc(NC(=O)Nc4ccc5c(c4)OCO5)cc3C(=O)N([C@H](C)CO)C[C@@H]2C)cc1 the results were TcdB GH inh 0.
Screening Cc1cccc(C(=O)NNC(=O)c2ccccc2)c1 returned PfHsp40 yeast -1, RN4220 kill 4, Mtb hypoxia rep 2, Sa ugtP lethal 1 and MazF activator 5.
For CC1CCN(C(=O)c2ccc(NC3=C(Cl)C(=O)N(Cc4ccccc4)C3=O)cc2)CC1 the results were PfHsp40 yeast 0, RN4220 kill 0, Mtb hypoxia rep -9, TcdB GH inh -4, Sa ugtP lethal -4 and MazF activator -13.
Screening Cc1ccc(C2=NS(=O)(=O)N(C)C(C(=O)NCc3ccc4c(c3)OCO4)=C2)cc1 returned PfHsp40 yeast 0, RN4220 kill 8, Mtb hypoxia rep -2, TcdB GH inh 6, Sa ugtP lethal 5 and MazF activator -11.
`CCOc1ccc(NS(=O)(=O)c2cc(NC(=O)c3ccc(C)cc3)ccc2Cl)cc1` gave PfHsp40 yeast 1, RN4220 kill 2, Mtb hypoxia rep 6, Sa ugtP lethal 85* and MazF activator 1.
`Cc1onc(-c2ccccc2)c1C(=O)Nc1nnc(C(C)C)s1` gave PfHsp40 yeast -1, RN4220 kill 10, Mtb hypoxia rep 14, TcdB GH inh 1, Sa ugtP lethal 2 and MazF activator 1.
Screening Cc1ccc(S(=O)(=O)N2C(c3ccc(Cl)cc3)CC=C(C(=O)O)C2c2ccc(F)cc2)cc1 (configuration not stated) returned RN4220 kill 19, Mtb hypoxia rep 11 and Sa ugtP lethal 93*.
Screening CCCNC(=O)N1CC[C@@H]2[C@H]1c1cc(-c3ccccc3)ccc1N(C)[C@H]2CO returned TcdB GH inh 12*.
`c1ccc(-c2sc3ccccc3c2-c2ccc(OCCN3CCOCC3)cc2)cc1` gave PfHsp40 yeast 1 and MazF activator 1.
`O=c1c2ccccc2nc(/C=C/c2ccccc2F)n1-c1ccccc1O` gave PfHsp40 yeast 5, RN4220 kill 98*, Mtb hypoxia rep -11, TcdB GH inh 6, Sa ugtP lethal 99* and MazF activator -8.
For COc1ccc(-c2sc3ccccc3c2-c2ccc(OCCN(C)C)cc2)cc1 the results were PfHsp40 yeast 19, RN4220 kill 101*, Mtb hypoxia rep 47*, TcdB GH inh 4, Sa ugtP lethal 100* and MazF activator 11.
`CNC(=O)C[C@H]1CC[C@@H]2[C@@H](COc3ccc(NC(=O)c4ccc(OC)cc4)cc3C(=O)N2C)O1` gave TcdB GH inh 12*.
Screening O=C(NN=Cc1cccs1)c1cncc(Br)c1 returned RN4220 kill 2, Mtb hypoxia rep -3 and Sa ugtP lethal 6.

High-throughput results from PubChem BioAssay.
